# Assay results taken from ChEMBL document CHEMBL5606460, “ASAP - DENV-2 NS2B-NS3 protease fluorescence single point” (2024).
# The whole screen tested about 2,000 compounds, of which about 110 (5.5%) showed an effect of 50% or more. Many of the other results were omitted from the sample, so strong results are more common in it than they were.
# Target: Genome polyprotein (dengue virus type 2) (UniProt P29990)
# [1] = Thailand/16681/1984, Concentration 25.0 uM, Number of replicates 1.0
smiles,measurement,setting,value
Cc1cc(CO)c2cccc(Cc3cccc(C(=O)N4CCC(C(=O)O)CC4)c3)c2n1,inhibition,"Thailand/16681/1984, Concentration 49.95 uM, Number of replicates 2.0, Standard deviation 0.11067239798039237 %",-0.531%
same,inhibition,"Thailand/16681/1984, Concentration 99.9 uM, Number of replicates 2.0, Standard deviation 0.04599367566818035 %",2.3%
Cc1cc(CO)c2cccc(Cc3cccc(C(=O)N4CC[C@@H](CO)C4)c3)c2n1,inhibition,"Thailand/16681/1984, Concentration 49.95 uM, Number of replicates 2.0, Standard deviation 1.5846275376108605 %",1.42%
same,inhibition,"Thailand/16681/1984, Concentration 99.9 uM, Number of replicates 2.0, Standard deviation 0.9371220268229934 %",23.4%
Cc1cc(CO)c2cccc(Cc3ccccc3C(=O)N3CCC(CN)CC3)c2n1,inhibition,"Thailand/16681/1984, Concentration 49.95 uM, Number of replicates 2.0, Standard deviation 7.669453256982897 %",67%
same,inhibition,"Thailand/16681/1984, Concentration 99.9 uM, Number of replicates 2.0, Standard deviation 4.997502207892192 %",86.3%
Cc1cc(CO)c2cccc(Cc3ccccc3C(=O)N3CCC(C(=O)O)CC3)c2n1,inhibition,"Thailand/16681/1984, Concentration 49.95 uM, Number of replicates 2.0, Standard deviation 0.622352552136526 %",0.457%
same,inhibition,"Thailand/16681/1984, Concentration 99.9 uM, Number of replicates 2.0, Standard deviation 0.7955477281018075 %",4.68%
Cc1cc(CO)c2cccc(Cc3cccc(C(=O)N4CCC(CN)CC4)c3)c2n1,inhibition,"Thailand/16681/1984, Concentration 49.95 uM, Number of replicates 2.0, Standard deviation 0.03521723226612688 %",98.6%
same,inhibition,"Thailand/16681/1984, Concentration 99.9 uM, Number of replicates 2.0, Standard deviation 0.007908771829372243 %",98.5%
O=Cc1ccc(N2CCC(C(=O)NC3CN(C(c4ccccc4)c4ccccc4)C3)CC2)cc1,inhibition,[1],2.62%
CC(C)N(C[C@H](O)COc1ccc(CC(N)=O)cc1)C(=O)C1CCN(c2ccc(C=O)cc2)CC1,inhibition,[1],13.4%
Cc1ccc(S(N)(=O)=O)c(NCc2ccc(N3CCN(C)CC3)cc2)c1,inhibition,"Thailand/16681/1984, Concentration 49.5 uM, Number of replicates 2.0, Standard deviation 0.9591550294519122 %",-0.337%
same,inhibition,"Thailand/16681/1984, Concentration 99.01 uM, Number of replicates 2.0, Standard deviation 0.6629248720953049 %",1.24%
same,inhibition,"Thailand/16681/1984, Concentration 198.0 uM, Number of replicates 2.0, Standard deviation 0.09920698004573132 %",1.03%
CCc1ccc(CN(CC(C)C)C(=O)C2CCN(c3ccc(C=O)cc3)CC2)cc1,inhibition,[1],13.3%
O=Cc1ccc(N2CCC(C(=O)Nc3ccccc3Sc3ccccc3)CC2)cc1,inhibition,[1],12.1%
CNC(=O)c1cc(Cl)ccc1NS(=O)(=O)c1cccc(S(N)(=O)=O)c1,inhibition,"Thailand/16681/1984, Concentration 49.5 uM, Number of replicates 2.0, Standard deviation 0.4003966624337367 %",1.73%
same,inhibition,"Thailand/16681/1984, Concentration 99.01 uM, Number of replicates 2.0, Standard deviation 1.0615056375609497 %",3.26%
same,inhibition,"Thailand/16681/1984, Concentration 198.0 uM, Number of replicates 2.0, Standard deviation 0.04640199433655389 %",5.28%
COC1CN(C(=O)c2cc(Cl)ccc2NS(=O)(=O)c2ccc(Oc3ccccc3Cl)cc2)C1,inhibition,"Thailand/16681/1984, Concentration 49.5 uM, Number of replicates 2.0, Standard deviation 0.43340110085934463 %",13.9%
same,inhibition,"Thailand/16681/1984, Concentration 99.01 uM, Number of replicates 2.0, Standard deviation 0.8668022017186893 %",27.6%
same,inhibition,"Thailand/16681/1984, Concentration 198.0 uM, Number of replicates 2.0, Standard deviation 1.1631532151634014 %",43.9%
O=S(=O)(Nc1ccccc1)c1ccc(Oc2ccccc2Cl)cc1,inhibition,"Thailand/16681/1984, Concentration 49.5 uM, Number of replicates 2.0, Standard deviation 1.8105423163556815 %",1.05%
same,inhibition,"Thailand/16681/1984, Concentration 99.01 uM, Number of replicates 2.0, Standard deviation 1.556829309720985 %",2.93%
same,inhibition,"Thailand/16681/1984, Concentration 198.0 uM, Number of replicates 2.0, Standard deviation 1.335088080503107 %",5.83%
O=C(c1cc(Cl)ccc1NS(=O)(=O)c1ccc(Oc2ccccc2Cl)cc1)N1CCC[C@H](O)C1,inhibition,"Thailand/16681/1984, Concentration 49.5 uM, Number of replicates 2.0, Standard deviation 1.2236693461292836 %",22.2%
same,inhibition,"Thailand/16681/1984, Concentration 99.01 uM, Number of replicates 2.0, Standard deviation 0.043163767671764885 %",86.9%
same,inhibition,"Thailand/16681/1984, Concentration 198.0 uM, Number of replicates 2.0, Standard deviation 0.0596286869236367 %",96.8%
CNC(=O)c1cc(Cl)ccc1NS(=O)(=O)c1ccc(F)c(C(=O)N2CCCC2)c1,inhibition,"Thailand/16681/1984, Concentration 49.5 uM, Number of replicates 2.0, Standard deviation 0.7714528805703116 %",-4.6%
same,inhibition,"Thailand/16681/1984, Concentration 99.01 uM, Number of replicates 2.0, Standard deviation 1.6986403894371052 %",-2.1%
same,inhibition,"Thailand/16681/1984, Concentration 198.0 uM, Number of replicates 2.0, Standard deviation 1.4542094148600992 %",1.16%
CCc1cccc(S(=O)(=O)Nc2ccc(Cl)cc2C(=O)NC)c1,inhibition,"Thailand/16681/1984, Concentration 49.5 uM, Number of replicates 2.0, Standard deviation 0.31892086155653854 %",0.409%
same,inhibition,"Thailand/16681/1984, Concentration 99.01 uM, Number of replicates 2.0, Standard deviation 0.4824817381530084 %",0.666%
same,inhibition,"Thailand/16681/1984, Concentration 198.0 uM, Number of replicates 2.0, Standard deviation 0.7239504320191382 %",1.73%
CNC(=O)c1cc(Cl)ccc1NS(=O)(=O)c1cccc(Oc2ccccc2)c1,inhibition,"Thailand/16681/1984, Concentration 49.5 uM, Number of replicates 2.0, Standard deviation 1.273206391645472 %",8.45%
same,inhibition,"Thailand/16681/1984, Concentration 99.01 uM, Number of replicates 2.0, Standard deviation 0.33776821571418564 %",23.8%
same,inhibition,"Thailand/16681/1984, Concentration 198.0 uM, Number of replicates 2.0, Standard deviation 0.06600533651594093 %",89.9%
O=C(c1cc(Cl)ccc1NS(=O)(=O)c1ccc(Oc2ccccc2Cl)cc1)N1CCCC1,inhibition,"Thailand/16681/1984, Concentration 49.5 uM, Number of replicates 2.0, Standard deviation 0.3065647121254482 %",37.4%
same,inhibition,"Thailand/16681/1984, Concentration 99.01 uM, Number of replicates 2.0, Standard deviation 0.3046576515240273 %",55.4%
same,inhibition,"Thailand/16681/1984, Concentration 198.0 uM, Number of replicates 2.0, Standard deviation 0.40716687929743567 %",69%
NC(=O)c1ccccc1NS(=O)(=O)c1ccc(Oc2ccccc2Cl)cc1,inhibition,"Thailand/16681/1984, Concentration 49.5 uM, Number of replicates 2.0, Standard deviation 0.6673279112123895 %",5.67%
same,inhibition,"Thailand/16681/1984, Concentration 99.01 uM, Number of replicates 2.0, Standard deviation 2.0636931261780913 %",38.8%
same,inhibition,"Thailand/16681/1984, Concentration 198.0 uM, Number of replicates 2.0, Standard deviation 0.3870011295715193 %",81.3%
CNC(=O)[C@H]1CCCN1S(=O)(=O)c1ccc(Oc2ccccc2Cl)cc1,inhibition,"Thailand/16681/1984, Concentration 49.5 uM, Number of replicates 2.0, Standard deviation 0.43290983719310167 %",-4.62%
same,inhibition,"Thailand/16681/1984, Concentration 99.01 uM, Number of replicates 2.0, Standard deviation 1.120416310773355 %",-4.38%
same,inhibition,"Thailand/16681/1984, Concentration 198.0 uM, Number of replicates 2.0, Standard deviation 0.24124704358981106 %",-3.59%
CNC(=O)c1ccccc1NS(=O)(=O)c1ccc(Oc2ccccc2Cl)cc1,inhibition,"Thailand/16681/1984, Concentration 49.5 uM, Number of replicates 2.0, Standard deviation 0.8338499147497574 %",0.494%
same,inhibition,"Thailand/16681/1984, Concentration 99.01 uM, Number of replicates 2.0, Standard deviation 3.066215993073902 %",-2.05%
same,inhibition,"Thailand/16681/1984, Concentration 198.0 uM, Number of replicates 2.0, Standard deviation 2.7475277663160753 %",-6.31%
